# Assay results from ChEMBL document CHEMBL1961873, “Compounds: GSK PKIS; Assays: Nanosyn kinase panel” (2012).
# What was measured:
# [1] = biological target: T1, Serine/threonine-protein kinase TBK1 (Homo sapiens) (UniProt Q9UHD2); conditions: at 1 µM;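 further: values are mean inhibition of TBK1, screened as part of the GSK published kinase inhibitor set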
# T1 sequence (whole entry): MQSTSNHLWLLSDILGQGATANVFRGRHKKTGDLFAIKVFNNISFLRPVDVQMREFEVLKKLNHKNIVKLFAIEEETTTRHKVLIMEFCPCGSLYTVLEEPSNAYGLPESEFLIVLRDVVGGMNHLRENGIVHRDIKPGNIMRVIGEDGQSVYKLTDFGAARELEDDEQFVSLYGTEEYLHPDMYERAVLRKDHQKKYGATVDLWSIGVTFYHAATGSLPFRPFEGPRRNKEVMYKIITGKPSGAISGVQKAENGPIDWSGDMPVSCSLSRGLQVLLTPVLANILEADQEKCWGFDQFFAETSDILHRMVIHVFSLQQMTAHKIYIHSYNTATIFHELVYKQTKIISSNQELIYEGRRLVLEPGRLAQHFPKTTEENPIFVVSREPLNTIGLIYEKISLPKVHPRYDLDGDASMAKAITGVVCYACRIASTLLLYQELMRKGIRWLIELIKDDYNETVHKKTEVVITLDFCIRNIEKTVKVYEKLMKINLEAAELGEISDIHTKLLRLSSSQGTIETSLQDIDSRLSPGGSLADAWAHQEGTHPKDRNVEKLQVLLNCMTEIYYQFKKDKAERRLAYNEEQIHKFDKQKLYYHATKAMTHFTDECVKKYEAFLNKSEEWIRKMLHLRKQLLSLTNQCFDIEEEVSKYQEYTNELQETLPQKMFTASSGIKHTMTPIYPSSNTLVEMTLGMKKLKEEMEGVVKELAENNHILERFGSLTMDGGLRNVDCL
# [2] = biological target: T2, Testis-specific serine/threonine-protein kinase 1 (Homo sapiens) (UniProt Q9BXA7); conditions: at 0.1 µM
# T2 sequence (whole entry): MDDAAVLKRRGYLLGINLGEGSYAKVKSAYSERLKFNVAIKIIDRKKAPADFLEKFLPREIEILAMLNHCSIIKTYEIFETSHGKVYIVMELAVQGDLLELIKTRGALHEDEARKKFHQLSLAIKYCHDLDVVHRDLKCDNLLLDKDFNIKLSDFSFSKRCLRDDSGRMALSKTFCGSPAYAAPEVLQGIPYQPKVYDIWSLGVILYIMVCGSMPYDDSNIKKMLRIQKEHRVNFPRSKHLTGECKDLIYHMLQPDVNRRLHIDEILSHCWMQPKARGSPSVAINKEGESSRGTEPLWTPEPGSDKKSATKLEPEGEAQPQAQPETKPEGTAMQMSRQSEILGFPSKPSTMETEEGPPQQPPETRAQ
# [3] = biological target: T2, Testis-specific serine/threonine-protein kinase 1 (Homo sapiens); conditions: at 1 µM
# [4] = biological target: T3, Testis-specific serine/threonine-protein kinase 2 (Homo sapiens) (UniProt Q96PF2); conditions: at 0.1 µM
# T3 sequence (whole entry): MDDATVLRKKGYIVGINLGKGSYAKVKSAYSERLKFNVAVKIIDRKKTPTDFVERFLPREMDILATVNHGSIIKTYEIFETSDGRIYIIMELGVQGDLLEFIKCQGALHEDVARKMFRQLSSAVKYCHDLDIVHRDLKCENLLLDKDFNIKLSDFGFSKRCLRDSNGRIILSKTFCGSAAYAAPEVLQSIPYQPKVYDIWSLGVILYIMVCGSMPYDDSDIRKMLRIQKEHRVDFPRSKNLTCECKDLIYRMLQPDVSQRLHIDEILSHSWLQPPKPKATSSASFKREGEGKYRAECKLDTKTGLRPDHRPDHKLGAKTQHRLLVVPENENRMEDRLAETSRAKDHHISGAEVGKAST
# [5] = biological target: T3, Testis-specific serine/threonine-protein kinase 2 (Homo sapiens); conditions: at 1 µM
# [6] = biological target: Casein kinase I isoform alpha (Homo sapiens) (UniProt P48729); conditions: at 0.1 µM
# Chain of Casein kinase I isoform alpha (Homo sapiens) (P48729 2-337 limits assumed): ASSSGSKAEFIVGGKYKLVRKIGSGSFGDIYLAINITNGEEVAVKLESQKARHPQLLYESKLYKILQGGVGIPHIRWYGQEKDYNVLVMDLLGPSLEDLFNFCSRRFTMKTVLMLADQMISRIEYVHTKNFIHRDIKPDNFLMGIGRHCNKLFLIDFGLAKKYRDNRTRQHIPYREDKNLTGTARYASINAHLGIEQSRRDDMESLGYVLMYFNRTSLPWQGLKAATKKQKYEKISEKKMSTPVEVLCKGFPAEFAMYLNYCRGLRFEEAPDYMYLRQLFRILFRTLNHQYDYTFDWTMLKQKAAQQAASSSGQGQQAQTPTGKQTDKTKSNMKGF
# [7] = biological target: Casein kinase I isoform alpha (Homo sapiens) (UniProt P48729); conditions: at 1 µM
# [8] = biological target: Casein kinase I isoform gamma-1 (Homo sapiens) (UniProt Q9HCP0); conditions: at 0.1 µM
# Chain of Casein kinase I isoform gamma-1 (Homo sapiens) (Q9HCP0 whole entry, looked up, canonical isoform): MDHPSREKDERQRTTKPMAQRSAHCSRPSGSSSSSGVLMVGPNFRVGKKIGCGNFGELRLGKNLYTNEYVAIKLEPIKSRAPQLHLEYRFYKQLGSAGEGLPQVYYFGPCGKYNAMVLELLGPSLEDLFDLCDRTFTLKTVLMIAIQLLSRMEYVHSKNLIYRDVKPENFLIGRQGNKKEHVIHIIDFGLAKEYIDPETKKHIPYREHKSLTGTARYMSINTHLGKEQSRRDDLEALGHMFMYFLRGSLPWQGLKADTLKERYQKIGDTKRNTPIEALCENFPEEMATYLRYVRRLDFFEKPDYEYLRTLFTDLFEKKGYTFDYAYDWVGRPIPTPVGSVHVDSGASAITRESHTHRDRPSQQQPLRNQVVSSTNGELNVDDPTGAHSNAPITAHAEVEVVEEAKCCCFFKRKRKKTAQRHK
# [9] = biological target: Casein kinase I isoform gamma-1 (Homo sapiens) (UniProt Q9HCP0); conditions: at 1 µM
# [10] = biological target: Casein kinase I isoform gamma-2 (Homo sapiens) (UniProt P78368); conditions: at 0.1 µM
# Chain of Casein kinase I isoform gamma-2 (Homo sapiens) (P78368 whole entry, looked up, canonical isoform): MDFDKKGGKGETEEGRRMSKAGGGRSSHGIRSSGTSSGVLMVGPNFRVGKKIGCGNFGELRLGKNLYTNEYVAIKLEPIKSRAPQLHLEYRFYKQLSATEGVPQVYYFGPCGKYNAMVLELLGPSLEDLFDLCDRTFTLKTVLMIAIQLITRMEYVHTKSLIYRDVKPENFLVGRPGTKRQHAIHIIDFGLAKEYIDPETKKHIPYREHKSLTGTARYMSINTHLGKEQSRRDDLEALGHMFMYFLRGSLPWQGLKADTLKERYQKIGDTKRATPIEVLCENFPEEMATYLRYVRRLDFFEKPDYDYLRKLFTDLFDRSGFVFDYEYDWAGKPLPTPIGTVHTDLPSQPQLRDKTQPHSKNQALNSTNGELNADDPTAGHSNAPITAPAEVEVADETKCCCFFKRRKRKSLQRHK
# [11] = biological target: Casein kinase I isoform gamma-2 (Homo sapiens) (UniProt P78368); conditions: at 1 µM
# [12] = biological target: Casein kinase I isoform gamma-3 (Homo sapiens) (UniProt Q9Y6M4); conditions: at 0.1 µM
# Chain of Casein kinase I isoform gamma-3 (Homo sapiens) (Q9Y6M4 whole entry, looked up, canonical isoform): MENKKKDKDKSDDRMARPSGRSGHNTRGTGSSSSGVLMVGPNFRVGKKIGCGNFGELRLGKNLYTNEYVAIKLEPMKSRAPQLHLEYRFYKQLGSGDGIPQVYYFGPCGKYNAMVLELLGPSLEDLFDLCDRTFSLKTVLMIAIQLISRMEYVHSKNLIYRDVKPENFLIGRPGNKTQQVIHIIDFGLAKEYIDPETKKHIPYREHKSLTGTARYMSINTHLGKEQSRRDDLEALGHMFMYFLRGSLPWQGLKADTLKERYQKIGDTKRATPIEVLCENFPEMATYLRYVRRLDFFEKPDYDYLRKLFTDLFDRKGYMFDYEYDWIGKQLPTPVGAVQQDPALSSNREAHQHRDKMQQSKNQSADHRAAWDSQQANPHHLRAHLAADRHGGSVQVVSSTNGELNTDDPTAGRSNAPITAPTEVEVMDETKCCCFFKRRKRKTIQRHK
# [13] = biological target: Casein kinase I isoform gamma-3 (Homo sapiens) (UniProt Q9Y6M4); conditions: at 1 µM
# [14] = biological target: Cyclin-dependent kinase 1 (Homo sapiens) (UniProt P06493); conditions: at 0.1 µM
# Chain of Cyclin-dependent kinase 1 (Homo sapiens) (P06493 whole entry, looked up): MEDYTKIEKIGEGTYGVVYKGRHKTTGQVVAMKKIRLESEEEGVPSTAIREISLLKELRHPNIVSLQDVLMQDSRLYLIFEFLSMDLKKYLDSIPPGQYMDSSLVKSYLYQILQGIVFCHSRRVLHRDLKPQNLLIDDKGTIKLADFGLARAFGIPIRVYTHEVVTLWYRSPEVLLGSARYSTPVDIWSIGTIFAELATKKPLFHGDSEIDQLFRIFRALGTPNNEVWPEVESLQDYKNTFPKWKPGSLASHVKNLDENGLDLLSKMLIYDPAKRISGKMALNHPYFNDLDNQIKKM
# [15] = biological target: Cyclin-dependent kinase 1 (Homo sapiens) (UniProt P06493); conditions: at 1 µM
# [16] = biological target: Cyclin-dependent kinase 2 (Homo sapiens) (UniProt P24941); conditions: at 0.1 µM
# [17] = biological target: Cyclin-dependent kinase 2 (Homo sapiens) (UniProt P24941); conditions: at 1 µM
# [18] = biological target: Cyclin-dependent kinase 2 (Homo sapiens) (UniProt P24941); conditions: at 0.1 µM; remark: listed apart in the source
# [19] = biological target: Cyclin-dependent kinase 2 (Homo sapiens) (UniProt P24941); conditions: at 1 µM; remark: listed apart in the source
# [20] = biological target: CDK3/Cyclin E (Homo sapiens) (UniProt P24864+Q00526); conditions: at 0.1 µM;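 further: reported percentages are mean inhibition values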
# Chain of CDK3/Cyclin E (Homo sapiens) (P24864 whole entry, looked up): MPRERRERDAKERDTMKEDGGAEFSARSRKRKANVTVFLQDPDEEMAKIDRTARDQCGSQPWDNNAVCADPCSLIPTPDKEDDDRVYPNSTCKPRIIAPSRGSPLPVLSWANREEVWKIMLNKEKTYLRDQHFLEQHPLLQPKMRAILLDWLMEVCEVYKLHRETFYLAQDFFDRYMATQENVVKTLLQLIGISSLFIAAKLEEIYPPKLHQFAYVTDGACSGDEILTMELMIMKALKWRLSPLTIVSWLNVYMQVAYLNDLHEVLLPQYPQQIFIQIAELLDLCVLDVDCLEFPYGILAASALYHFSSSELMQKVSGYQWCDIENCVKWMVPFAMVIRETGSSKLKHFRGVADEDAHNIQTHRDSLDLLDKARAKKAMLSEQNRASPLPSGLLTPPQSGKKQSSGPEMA
# Chain of CDK3/Cyclin E (Homo sapiens) (Q00526 whole entry, looked up): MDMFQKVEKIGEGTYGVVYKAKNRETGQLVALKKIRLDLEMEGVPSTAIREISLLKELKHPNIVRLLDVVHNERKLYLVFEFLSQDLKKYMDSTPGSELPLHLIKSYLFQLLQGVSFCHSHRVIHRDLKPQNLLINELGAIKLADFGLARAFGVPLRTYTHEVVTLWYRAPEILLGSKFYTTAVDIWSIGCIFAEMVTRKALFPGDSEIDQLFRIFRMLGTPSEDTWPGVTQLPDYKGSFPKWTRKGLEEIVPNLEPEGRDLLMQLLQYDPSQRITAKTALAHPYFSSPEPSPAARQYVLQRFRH
SMILES,inhibition [1] [%],inhibition [2] [%],inhibition [3] [%],inhibition [4] [%],inhibition [5] [%],inhibition [6] [%],inhibition [7] [%],inhibition [8] [%],inhibition [9] [%],inhibition [10] [%],inhibition [11] [%],inhibition [12] [%],inhibition [13] [%],inhibition [14] [%],inhibition [15] [%],inhibition [16] [%],inhibition [17] [%],inhibition [18] [%],inhibition [19] [%],inhibition [20] [%]
Cc1nnc(-c2ccc(C)c(-c3ccc(C(=O)Nc4cccc(C#N)c4)cc3)c2)o1,5,0.97,2.9,1.4,2.16,8.37,6.82,1.85,2.59,1.7,1.54,1.46,0.25,0.88,1.11,1.13,0.6,1.82,2.15,4.52
CS(=O)(=O)CCNCc1ccc(-c2ccc3ncnc(Nc4ccc(OCc5cccc(F)c5)c(C(F)(F)F)c4)c3c2)o1,4.04,4.81,5.61,2.88,3.87,1.94,2.33,3.11,4.58,2.69,3.77,2.34,1.71,-0.13,2,5.89,-0.79,1.93,3.21,2.34
Cn1cc(C=C2C(=O)Nc3cccnc32)c2ccccc21,10.2,1.87,1.12,-0.65,-0.52,3.21,14.3,2.59,4.56,1.76,3.63,1.67,5.3,4.27,7.4,2.66,3.89,7.44,8.9,10.7
CS(=O)(=O)CCNCc1ccc(-c2ccc3ncnc(Nc4ccc(OCc5ccccc5)c(Cl)c4)c3c2)o1,2.91,2.07,1.74,-0.14,0.89,-0.43,0.15,1.35,0.05,-0.08,0.01,0.7,-0.59,2.72,3.96,2.6,3.73,3.64,4.5,0.1
COc1cc(C=NNc2ncnc3c2cnn3-c2ccccc2)ccc1O,21.5,5.71,1.92,1.3,-1.3,4.04,6.98,1.27,3.26,2.04,18.1,1.55,5.99,6.11,35.8,6.03,42.1,2.88,13.7,2.09
CS(=O)(=O)Nc1ccc(N/C=C2\C(=O)Nc3ccccc32)cc1,14.2,0.15,2.2,-1.89,-1.19,-2.3,7.96,-1.92,1.81,-1.68,2.22,0.3,3.9,1.78,9.18,1.42,18.1,2.53,22,3.36
O=C1NC(=O)C(c2ccccc2Cl)=C1Nc1cccc(O)c1,6.91,1.56,1.53,1.05,-1.27,4.13,2.81,2.54,3.11,1.14,2.79,0.98,1.47,2.95,21,3.51,20.6,3.32,18.7,2.37
NC(=O)c1cccc(Nc2nccc(Nc3cccc4[nH]ncc34)n2)c1,26.1,-0.96,15.6,-1.7,-1.85,1.36,1.87,-2.71,5.27,-1.57,1.89,-2.55,9.56,1.69,14.5,10.3,59.9,3.38,34.2,1.14
CNC(=O)c1cncc(/C=C/c2c(Cl)cccc2Cl)c1,4.76,3.51,4.44,1.15,3.45,2.31,6.99,4.49,6.18,2.94,7.62,1.61,4.59,-1.13,-0.82,0.92,-0.22,-0.41,3.85,-4.75
COc1ccc(-c2ccncc2)cc1C(N)=O,2.44,5.12,3.57,3.23,1.75,4.33,10.2,3.94,4.04,3.53,3.82,3.17,1.39,2.26,0.88,3.39,2.68,3.05,4.66,-2.82
Cc1nn(C)c2cc(N(C)c3ccnc(Nc4cccc(S(N)(=O)=O)c4)n3)ccc12,10.3,3.95,5.39,1.61,2.71,0.9,0.72,2.37,2.59,1.72,2.93,0.54,3.06,0.25,5.8,-0.61,2.33,2.2,8.5,1.91
O=C1Nc2ccc(C(=O)c3ccco3)cc2C1=Cc1cc(Cl)c(O)c(Cl)c1,40.7,1.18,3.77,1.82,1.41,-0.89,5.16,2.49,4.24,1.66,5.46,1.18,6.13,2.24,7.36,2.59,19.3,4.71,15.7,0.83
COc1cc2ncn(-c3cc(O[C@H](C)c4ccccc4Cl)c(C(N)=O)s3)c2cc1OC,6.39,4.46,8.45,2.71,4.44,3,3.21,3.26,3.83,2.55,2.68,2.15,3.1,0.89,6.45,–,–,–,–,2.71
CS(=O)(=O)CCNCc1nc(-c2ccc3ncnc(Nc4ccc(F)c(Cl)c4)c3c2)cs1,2.28,1.9,0.45,0.45,1.08,0.89,1.04,1.14,1.55,1.92,0.64,2.39,3.39,-1.31,-0.06,0.75,9.99,0.06,1.32,0.76
